High-throughput results from PubChem.
TsaE inh: displaces an ADP probe from E. coli YjeE (TsaE) | 0.05% of 71,000 active | purified YjeE enzyme, qHTS inhibition assay | P0AF67 | Potency, µM
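Purified YjeE (10 uM) with BODIPY Texas Red-labeled ADP probe (2 uM); compounds pin-transferred, 15 min at room temperature. Binding inhibition read as decreased fluorescence polarization; ADP titration as control.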
HEK293 cAMP cs: raises cAMP in parental HEK293 cells, TSHR agonist counter-screen. parental HEK293 CNG cAMP sensor, membrane potential fluorescence. 2.5% of 73,000 active. Potency, µM (top dose mostly 57.1 µM), actives largely listed as activators. AID 938; note: nearly all actives have a fitted effect of over 55% in size
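Counterscreen for endogenous-receptor signalling: CNG-channel HEK 293 cells report cAMP rise by membrane depolarization. After 60 min dye equilibration with 100 uM RO 20-1724, compounds incubated 30 min before bottom-read fluorescence at 590 nm.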
TSHR agonist: agonists of human thyroid stimulating hormone receptor | P16473 | HEK293-CNG-TSHR cells (CNG channel as cAMP sensor), membrane potential dye, cAMP | Potency, µM (highest dose often 57.1 µM), actives largely listed as activators | 0.48% of 73,000 active | AID 926; active = well fitted activation curve with a large enough effect in the main read-out, with a control signal flat, not every such curve was filed as active; inconclusive = small, poorly fitted or top-dose-only effect, or a change in a side signal; inactive = no such curve, though single readings can be large or run the other way; reference of the percent scale not stated here;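 note: the control signal comes from parental cells without the receptor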
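cAMP rise detected as CNG-channel membrane depolarization by fluorescent dye (emission 590 nm), 30 min after compound, following 60 min dye loading containing 100 uM RO 20-1724 at room temperature. Cells: TSHR/CNG HEK 293, with parental CNG HEK 293 as control.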
DNA Pol III inh: blocks replication by bacterial DNA polymerase III holoenzyme; reconstituted DNA polymerase III holoenzyme replication, biochemical; Potency, µM (top dose mostly 57.1 µM); AID 603; 0.25% of 71,000 active
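Reconstituted *E. coli* holoenzyme (0.35 nM Pol III, 1 nM beta, 154 nM SSB, 2 nM primase) was preincubated with compound for 15 min at RT. Synthesis on 1.4 nM ssM13Gori ran 35 min, then was stopped with PicoGreen/EDTA and read as dsDNA fluorescence.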
BRCT PPI green: inhibitors of human BRCA1 BRCT-phosphoprotein interaction (green fluorophore); P38398; BRCA1 BRCT-phosphopeptide binding, green fluorescence polarization; Potency, µM (highest dose often 76.9 µM), actives largely listed as inhibitors; 0.05% of 75,000 active; AID 875
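Compounds were incubated for 12 min at room temperature with a complex of 100 nM fluorescein-tagged pBACH1 decapeptide and 250 nM His-tagged BRCT protein. Buffer was phosphate pH 7.3 with EDTA, DTT and Tween 20. Disruption of binding lowers the polarization signal.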
BRCT PPI red: inhibitors of human BRCA1 BRCT-phosphoprotein interaction (red fluorophore); AID 892; BRCT-phosphopeptide binding, red fluorescence polarization; 0.03% of 75,000 active; Potency, µM (top dose mostly 76.9 µM), actives largely listed as inhibitors
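Rhodamine-labelled pBACH1 10-mer (100 nM) bound to BRCT domain (100 nM) at pH 7.3; compounds incubated 12 min room temperature, polarization read. Free peptide defines full inhibition; unlabelled decapeptide titrated as control.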
Of the large screens only hits and unclear results are named; the others gave an inactive call. Compounds with a hit are over-represented: about 3.2% of the library has one in this group of screens. Unless noted, calls come from the whole dose curve; as a rule, active = well fitted curve in the direction sought with a large enough effect; inconclusive = small, poorly fitted or top-dose-only effect, or another doubt; inactive = no such curve, though single readings can be large; an effect the other way counts as inactive or inconclusive.

CN(C)Cc1ccccc1-c1nc(N(C)C)c2ccccc2n1	HEK293 cAMP cs 10µM, TSHR agonist inconclusive
COc1cccc(Cn2c(=O)c(-c3ccc(Cl)cc3)nc3cncnc32)c1	none
N[C@@H](Cc1cc(-c2ccc(Cl)cc2Cl)cc(CP(=O)(O)O)c1O)C(=O)O	HEK293 cAMP cs inconclusive, TSHR agonist inconclusive, DNA Pol III inh 32µM
COc1ccc(C(C)=O)cc1COC(=O)c1cccc(N(C)C)c1	HEK293 cAMP cs inconclusive, TSHR agonist inconclusive
Cc1ccc(N2CCn3c2nc2c3c(=O)n(CCc3ccccc3)c(=O)n2C)cc1	none
COc1ccc(NC(=O)N2CCC3(CC2)CCN(S(C)(=O)=O)CC3)cc1	none
COc1ccc(-c2nc3cnc(OC)nc3n(C[C@H]3CCCO3)c2=O)cc1	HEK293 cAMP cs 20µM, TSHR agonist inconclusive
Fc1ccc(-c2nn3c(C4COc5ccccc5O4)nnc3s2)cc1 (configuration not stated)	HEK293 cAMP cs inconclusive, TSHR agonist inconclusive
CCOCCO	none
Cc1ccc(C)c(Cn2cnc3c(nnn3-c3ccc(F)cc3)c2=O)c1	HEK293 cAMP cs 1µM, TSHR agonist inconclusive
C=CCn1c(SCC(=O)Nc2cc(C)c(Cl)cc2OC)nnc1-c1ccco1	HEK293 cAMP cs 25µM, TSHR agonist inconclusive
CN1CCN(c2ncc3nc(-c4ccccc4)c(=O)n(-c4ccccc4)c3n2)CC1	none
Cc1nc2cnc(Oc3ccccc3)nc2n(CCc2ccccc2)c1=O	HEK293 cAMP cs 1.6µM, TSHR agonist inconclusive
CCCCC(CC)CNCC(CC)CCCC (configuration not stated)	TSHR agonist inconclusive
CCOc1ccccc1CN(CCc1ccc2c(c1)OCO2)Cc1ccccn1	HEK293 cAMP cs 16µM, TSHR agonist inconclusive
O=C(c1cccc2c1-c1ccccc1/C2=N/O)N1CCCCC1	HEK293 cAMP cs 13µM, TSHR agonist inconclusive
Cc1nc2cnc(N3CCN(C)CC3)nc2n(CCc2ccccc2)c1=O	HEK293 cAMP cs inconclusive, TSHR agonist inconclusive
O=C(NCc1ccc2c(c1)OCO2)c1ccc(COc2cccc(Cl)c2)o1	HEK293 cAMP cs 20µM, TSHR agonist inconclusive
O=C(NCc1ccco1)c1sc(=S)n2c1[nH]c(=O)c1ccccc12	HEK293 cAMP cs 25.1µM, TSHR agonist inconclusive
COC(=O)c1ccccc1NC(=O)c1cnn2c(C(F)F)cc(C3CC3)nc12	HEK293 cAMP cs 15.8µM, TSHR agonist inconclusive
CCCC[C@@H]1C[C@H]1C(NC(=O)c1ccccc1)c1ccc(C(=O)OC)cc1 (some centres not stated)	HEK293 cAMP cs 16µM, TSHR agonist inconclusive
COC(=O)C1(Cc2ccccc2)C=C2C(=C(c3ccccc3)C(=O)C2C)CN1 (configuration not stated)	HEK293 cAMP cs 32µM, TSHR agonist inconclusive
Nc1nonc1-c1noc(N2CCCCC2)n1	HEK293 cAMP cs 10µM, TSHR agonist inconclusive
CN(C)CCn1c(C(=O)Nc2ccccc2)cc2ccccc21	HEK293 cAMP cs 2µM, TSHR agonist inconclusive
O=C(CSc1nnc(-c2ccc(O)cc2)n1Cc1ccco1)c1cccs1	TSHR agonist 10µM
Cc1cccn2c(=O)c(/C=N/O)c(N3CCCCC3)nc12	HEK293 cAMP cs 16µM, TSHR agonist inconclusive
COCCn1c(=O)c(-c2ccc(F)cc2)nc2cnc(OC)nc21	none
C[C@@H]1C[C@H](OC(=O)[C@@H](O)c2ccccc2)CC(C)(C)N1C	none
N#CC(C#N)=CNCCN1CCN(C=C(C#N)C#N)CC1	none
CCOC(=O)c1c(NC(=O)CN2CCCCC2)sc2c1CCN(C(=O)OCC)C2	HEK293 cAMP cs 7.9µM, TSHR agonist inconclusive (no result: TsaE inh, DNA Pol III inh)
C=NC(C(=O)NC1C(=O)N2C1SC(C)(C)C2C(=O)O)c1ccccc1 (configuration not stated)	none (no result: TsaE inh, HEK293 cAMP cs, TSHR agonist, DNA Pol III inh)
O=C(NC1CCCC1)c1sc(=S)n2c1[nH]c(=O)c1ccccc12	HEK293 cAMP cs inconclusive, TSHR agonist inconclusive
Cc1ccc(-c2nc3nc4ccccc4nc3n2Cc2ccco2)cc1	HEK293 cAMP cs 25µM, TSHR agonist inconclusive
COc1ccc2[nH]cc(CCNc3ncncc3-c3ccccc3C)c2c1	TsaE inh inconclusive, HEK293 cAMP cs inconclusive, TSHR agonist inconclusive
CC(C)C[C@@H](CC(=O)N[C@@H](CCC(=O)O)CC(=O)O)NC(=O)[C@@H]1CCCC[C@H]1NC(=O)C[C@@H](NC(=O)C[C@H](Cc1c[nH]c2ccccc12)NC(=O)[C@@H]1CNCC[C@H]1N)C(C)C	none (no result: BRCT PPI green, BRCT PPI red)
